This assay concerns Caenorhabditis elegans N2 infected with Nematocida parisii ERTm1. In words: progeny production relative to DMSO uninfected control; higher = more progeny despite microsporidia infection (inhibition of infection with low host toxicity). As to conditions: infection time 6 days. In short, it runs like this: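 Values give progeny production relative to spore-free vehicle wells, as a percentage averaged across replicates. For each of three runs per compound and dose, 100 bleach-synchronised wild-type C. elegans L1 larvae per well were grown in 96-well plates with K-medium, E. coli OP50, 15,000 N. parisii spores/μL and compound at 100 μM or 40 μM in 1% DMSO. After 6 days of shaking at 21°C, worms were Rose Bengal-stained, flatbed-scanned and counted with WorMachine.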

± gives the standard deviation of the averaged measurements.

For `CC[N+]1(C/C2=C/CCCCCC2)CCC(NC(=O)C2c3cc(Cl)ccc3Oc3ccc(Cl)cc32)CC1` (stereo not given), the progeny production by setting is: (40 µM) 3.01 ± 1.9%; (100 µM) 2.8 ± 2.2%.
On to `CC(C)(C)c1cc(CCC(=O)N2CCC2)cc(C(C)(C)C)c1O`, for which the progeny production reads like this: (40 µM) 5.76 ± 2.7%; (100 µM) 14.4 ± 8.6%.
Turning to `CCNC(=O)Nc1cc(-c2ccccc2)c(-c2cncc(C(=O)O)c2)cn1`, the progeny production reads like this: (40 µM) 3.89 ± 0.4%; (100 µM) 28.1 ± 28%.
Taken in the same sequence, the figures for `O=[N+]([O-])c1cn(Cc2nc(O)nc(O)c2Br)cn1` were 8.41 ± 4.5% and 8.29 ± 4.9%.
For `O=c1[nH]cnc2c1ncn2[C@H]1CC[C@@H](CO)O1`, in that order: 6.61 ± 0.81% and 9.85 ± 7.2%.
Turning to `NS(=O)(=O)c1ccc(NC(=O)NC(c2ccccc2)c2ccccc2)cc1`, the progeny production stood at 6.18 ± 1.6% (40 µM) and 16.9 ± 14% (100 µM).
`COc1ccc(SC(=O)N[C@H](CCC(=O)O)C(=O)O)cc1`: the progeny production runs as follows: (40 µM) 9.06 ± 7.1%; (100 µM) 11.3 ± 0.6%.
As to `O=C(Nc1cccc(C2=NCCN2)c1)c1ccc(-c2ccc(C(=O)Nc3cccc(C4=NCCN4)c3)cc2)cc1`, the progeny production is, setting by setting: (40 µM) 7.71 ± 2.9%; (100 µM) 27.6 ± 16%.
Take `O=C(NCc1ccc2c3c(cccc13)C(=O)N2)c1cccs1`: the progeny production worked out at 6.15 ± 4.4% (40 µM) and 9.75 ± 6.2% (100 µM).
Molecule `CC(C)(C)c1ccc(C(Cn2cccc(C(F)(F)F)c2=O)NC2Cc3ccccc3C2)cc1` (stereo not given) registered a progeny production (40 µM) of 1.91 ± 1.3% and a progeny production (100 µM) of 13.4 ± 9.4%.
With `CC(C)C(=O)N[C@H]1[C@H]([C@H](O)[C@H](O)CO)OC(C(=O)O)=C[C@@H]1N=[N+]=[N-]`, the progeny production (40 µM) turned out to be 5.36 ± 3.2% and the progeny production (100 µM) came to 14.6 ± 5.9%.
In the case of `CC(C)n1cnc2c(NCc3ccccc3)nc(NCc3ccccc3)nc21`, the progeny production was 7.59 ± 5.2% (40 µM) and 12.1 ± 7.2% (100 µM).
Taken in the same sequence, the figures for `Nc1nc2c(Cc3cccnc3)c[nH]c2c(=O)[nH]1` were 5.79 ± 0.11% and 16.4 ± 9.7%.
For `CCNC(=O)Nc1cn2c(-c3ncc(CC)cn3)cc(-c3cccnc3)cc2n1`, in that order: 3.09 ± 1.5% and 6.08 ± 4.7%.
As for `CS(=O)(=O)c1ccc(Oc2ccc(Cl)cc2)cc1`, the progeny production came to 2.98 ± 0.48% (40 µM) and 13.1 ± 9.1% (100 µM).
In the case of `O=C(N[C@H](CCS)C(=O)N[C@H](Cc1ccccc1)C(=O)O)c1cc2ccccc2[nH]1`, the progeny production is, setting by setting: (40 µM) 6.68 ± 3.5%; (100 µM) 11.3 ± 6.7%.
For `CC(=O)Oc1ccccc1C(=O)Nc1ncc([N+](=O)[O-])s1`, in that order: 3.11 ± 1.7% and 10.8 ± 5.3%.
Taken in the same sequence, the figures for `CC(C)(C)c1cc(C(=O)/C(C#N)=N/Nc2cccc(Cl)c2)no1` were 4.44 ± 0.8% and 13.4 ± 11%.
As to `CCCC1(C2CC2)c2cc(Cl)ccc2NC(=O)N1C` (stereo not given), the progeny production came out at 2.32 ± 0.043% (40 µM) and 11.3 ± 3.5% (100 µM).
With `CC(=O)NC[C@H]1CN(c2ccc(N3CCSCC3)c(F)c2)C(=O)O1`, the progeny production (40 µM) was 6.06 ± 3.1% and the progeny production (100 µM) is 10.4 ± 6.2%.
As for `CCOc1ccc(/C=N/NC(=O)C2CC2c2ccc(C(C)(C)C)cc2)cc1OCC` (stereo not given), the progeny production runs as follows: (40 µM) 5.73 ± 4.8%; (100 µM) 12 ± 7.9%.
Regarding `COC(=O)Nc1nc2cc([S+]([O-])c3ccccc3)ccc2[nH]1` (stereo not given), the progeny production is 6.27 ± 3.5% (40 µM) and 23 ± 20% (100 µM).
With `Nc1nc(Nc2ccc3nc(-c4ccc(F)cc4)cc(N)c3c2)cc(-c2ccccc2)n1`, the progeny production by setting is: (40 µM) 3.92 ± 1.1%; (100 µM) 7.7 ± 7.8%.
As for `CCOCc1nc2c(N)nc3ccccc3c2n1CC(C)(C)O`, the progeny production amounted to 3.75 ± 1.7% (40 µM) and 14.8 ± 5.8% (100 µM).
In turn, `C[C@H]1CC[C@@]2(O)C(C)(C)[C@@H]3CC[C@@]2(C)[C@H]1C3` gave a progeny production (40 µM) of 6.77 ± 4.3% and a progeny production (100 µM) of 7.52 ± 7.7%.
Regarding `Fc1ccc2c(/C=C/c3cccnc3)c[nH]c2c1`, the progeny production by setting is: (40 µM) 3.47 ± 0.88%; (100 µM) 19.9 ± 9%.
With `CCc1cc(Nc2cc(=O)n(CCN3CCN(C(=O)c4ccccc4)CC3)c(=O)[nH]2)ccc1C`, the progeny production is 5.16 ± 2.4% (40 µM) and 21 ± 12% (100 µM).
As for `O=C(c1ccc(F)cc1)N1CCN2C(=O)c3ccccc3C12c1ccccc1` (stereo not given), the progeny production was 2.5 ± 1.4% (40 µM) and 7.13 ± 5% (100 µM).
With `CONC(=N)c1ccc(-c2ccc(-c3ccc(C(=N)NOC)cc3)o2)cc1`, the progeny production was determined as 5.44 ± 1.7% (40 µM) and 14.6 ± 6% (100 µM).
For `O=C(Nc1nnc(-c2ccc(Cl)cc2)o1)c1ccc(F)cc1`, in that order: 9.22 ± 7.4% and 12.6 ± 4.1%.

The values above are taken from the supplement of paper PMC10732440.
